# Activity calls are given as the source filed them. Rule for the calls: active = hit-call score of the fitted dose curve at least 0.9, where 1 is the maximum; inactive = score below 0.9.
# Assay: ATG_PPRE_CIS: Attagene CIS-FACTORIAL HepG2 Assay for human Peroxisome Proliferator-activated Response Element (PPRE) (AID 2282958)
# Conditions: HepG2 PPRE cis-element reporter, Attagene transcription factor profiling; actives raise or lower the signal
# Outline: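 Cells are first transfected transiently with the multiplexed reporter library, then dosed for 24 h. Total RNA is reverse-transcribed, amplified, fluorescently end-labeled and HpaI-cut before capillary electrophoresis; activity is fitted bidirectionally against DMSO controls.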
Structure (SMILES),outcome,AC50
NC(N)=NC(N)=NCCc1ccccc1,inactive,
CCC(=O)OC/C=C(\C)CCC=C(C)C,inactive,
C/C=C(\C)C(=O)OC/C=C(\C)CCC=C(C)C,,39.6 µM (active)
O=C1OC2(c3ccc(O)cc3Oc3cc(O)ccc32)c2ccccc21,inactive,
CC(C)Cc1ccc(C(C)C(=O)O)cc1 (stereo not drawn),,34.4 µM (active)
NC(=O)c1cnccn1,inactive,
CC(C)(C)C1CCC(O)CC1 (stereo not drawn),inactive,
CCCCOC(=O)C(C)OC(=O)CCC (stereo not drawn),inactive,
O=C(O)c1ccc(C(=O)O)c(C(=O)O)c1,inactive,
O=S(=O)(O)CCCN1CCOCC1,inactive,
C=C(C)C(=O)OCCC(C)OC(=O)C(=C)C (stereo not drawn),inactive,
CC(=O)N(C)C,inactive,
O=c1cc(-c2ccc(O)cc2)oc2cc(O)cc(O)c12,,26.7 µM (active)
CC1=CC(O)CC(C)(C)C1 (stereo not drawn),inactive,
CCC(=O)OCC=Cc1ccccc1,inactive,
CCCCC1CCCCC(=O)O1 (stereo not drawn),,44.3 µM (active)
CC(C)(O)CCc1ccccc1,inactive,
CN(C)CCC=C1c2ccccc2CCc2ccccc21,inactive,
CCOC(=O)COC(=O)c1ccccc1C(=O)OCC,inactive,
O=C(O)CS,inactive,
Brc1cc(Br)cc(Br)c1,inactive,
CC(C)Cc1ccccc1,inactive,
COc1ccc(OC)cc1,inactive,

# Assay: ATG_RORE_CIS: Attagene CIS-FACTORIAL HepG2 Assay for human RAR-related Orphan Receptor Element (RORE) (AID 2282959)
# Conditions: HepG2 Attagene cis-factorial RORE reporter, mRNA; actives raise or lower the signal
# Outline: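 Cells were HepG2 carrying transfected cis-regulated reporter constructs, dosed for 24 hours. Total RNA was reverse-transcribed and reporter cDNA amplified, fluorescently labeled and sized by capillary electrophoresis. Activity was fitted bidirectionally relative to DMSO.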
row,Structure (SMILES),outcome
1,NC(N)=NC(N)=NCCc1ccccc1,inactive
2,CCC(=O)OC/C=C(\C)CCC=C(C)C,inactive
3,C/C=C(\C)C(=O)OC/C=C(\C)CCC=C(C)C,inactive
4,O=C1OC2(c3ccc(O)cc3Oc3cc(O)ccc32)c2ccccc21,inactive
5,CC(C)Cc1ccc(C(C)C(=O)O)cc1 (stereo not drawn),inactive
6,NC(=O)c1cnccn1,inactive
7,CC1=CC(C)C(C=O)C(C)C1 (stereo not drawn) (tested in a mixture with another compound),inactive
8,CC(C)(C)C1CCC(O)CC1 (stereo not drawn),inactive
9,CCCCOC(=O)C(C)OC(=O)CCC (stereo not drawn),inactive
10,O=C(O)c1ccc(C(=O)O)c(C(=O)O)c1,inactive
11,CC(CCO)CC(C)(C)C (stereo not drawn),inactive
12,CCO[Si](CCC#N)(OCC)OCC,inactive
13,C=C(C)C(=O)OCCC(C)OC(=O)C(=C)C (stereo not drawn),inactive
14,CC(=O)N(C)C,inactive
15,CCC(=O)OCC=Cc1ccccc1,inactive
16,CCCCC1CCCCC(=O)O1 (stereo not drawn),inactive
17,CCCCCCCCCO,inactive
18,CC(C)(O)CCc1ccccc1,inactive
19,CCOC(=O)COC(=O)c1ccccc1C(=O)OCC,inactive
20,O=C(O)CS,inactive
21,CC(C)(CO)CO,inactive
22,CCCCOCCOCCO,inactive
23,COc1ccc(OC)cc1,inactive
24,Nc1ccc(O)c(N)c1,inactive
25,N=C1N=C(N)c2ccccc21,inactive

# From PubChem BioAssay (EPA / NIEHS)
